Data as given in PubChem BioAssay (NCATS).
Inconclusive results are not listed. The source made the active and inactive calls. The call rests on the fitted dose curve; in most records, active means well fitted curve in the direction sought with a large enough effect; inconclusive means small, poorly fitted or top-dose-only effect, or another doubt; inactive means no such curve, though single readings can be large; an effect the other way counts as inactive or inconclusive.

Legend:
[1] = biological target: Calcium and integrin-binding protein 1 (Homo sapiens) (UniProt Q99828); experiment: Primary qHTS for Identification of Calcium Integrin Binding Protein 1 (CIB1) Competitor (AID 1508620);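 further: GST tagged CIB1 binding a fluorescein labelled alphaIIb integrin peptide tracer; top concentration of the series differs between compounds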
Calcium and integrin-binding protein 1 (Homo sapiens), sequence (Q99828 whole entry, looked up): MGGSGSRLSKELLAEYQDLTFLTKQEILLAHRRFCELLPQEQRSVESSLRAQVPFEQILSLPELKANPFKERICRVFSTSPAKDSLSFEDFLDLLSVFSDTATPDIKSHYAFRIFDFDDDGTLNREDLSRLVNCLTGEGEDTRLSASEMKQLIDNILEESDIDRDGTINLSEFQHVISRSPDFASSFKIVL
Outline: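 Fluorescence polarization competition: CIB1-GST (1 uM final) preincubated with compound 15 min at room temperature, then FITC-labeled alphaIIb peptide (100 nM final) added for another 15 min. Polarization read at Ex 480/Em 540.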

[2] = Primary qHTS for inhibitors of nuclear receptor binding SET domain protein 2 (NSD2) in an isogenic RCH-ACV NSD2 p.E1099K mutant (9B) (AID 1645876); further: nearly all actives have a fitted effect of over 70% in size
[3] = Primary qHTS for inhibitors of nuclear receptor binding SET domain protein 2 (NSD2) in an RCH-ACV wild type WT cells (2C) (AID 1645877); further: nearly all actives have a fitted effect of over 70% in size

Measured: Potency

CC/C=C/C(O)C(O)C1=C(C)C(=O)C2(O1)C(=O)NC(OC)(C(=O)c1ccccc1)C2O (centres undefined)
inactive: all assays above

CCN=C1N[C@@H]2[C@@H](O)[C@H](O)[C@@H](CO)O[C@@H]2S1
inactive: all assays above

COC(=O)[C@]1(Cc2ccc(O)c(CC=C(C)C)c2)OC(=O)C(O)=C1c1ccc(O)cc1
inactive: all assays above

C[C@@H]1O[C@@H](O[C@H]2[C@H](O[C@H]3[C@H](O[C@H]4CC[C@@]5(C)C(CC[C@]6(C)C5CC=C5[C@@H]7CC(C)(C)CC(=O)[C@]7(C)CC[C@]56C)[C@@]4(C)CO)O[C@H](C(=O)O)[C@@H](O)[C@@H]3O)O[C@H](CO)[C@H](O)[C@@H]2O)[C@H](O)[C@H](O)[C@H]1O (some centres undefined)
inactive: [1] | [2] inactive [at 9.23 µM] | [3] inactive [at 9.23 µM]

COc1cc(O)cc(C)c1C(=O)OC1C(CO)OC(n2ccc(=O)[nH]c2=O)C1OC(C)=O (centres undefined)
inactive: all assays above

COc1ccc(OC2OC(CO[C@@H]3O[C@@H](C)[C@H](O)[C@@H](O)[C@H]3O)C(O)C(O)C2O)cc1OC (some centres undefined)
inactive: all assays above

C=C(C(=O)O)[C@@H]1CC[C@@]2(C)CCC[C@@](C)(O)[C@@H]2C1
inactive: all assays above

C[C@H]1/C=C/C=C/C=C/C=C/C=C/[C@@H](O)[C@H](C(=O)O)[C@H](O)C[C@H](O)CCC[C@H](O)C[C@H](O)C[C@H](O)[C@@H](C)C(=O)O[C@@H]1C
inactive: all assays above
